SKOV3 invasion – inhibitors of ovarian cancer cell adhesion and invasion in omental model. AID 1963576. actives 0.1% (n = 46,000). Potency, µM (highest dose often 45.8 µM), inactives show at the highest dose activity change, negative = inhibition, most hits filed as inhibitors. SKOV3ip1-GFP adhesion/invasion on 3D omental model, fluorescence;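 note: plate controls were DMSO wells for no effect and tomatine positive control wells for full effect; nearly all actives have a fitted effect of over 65% in size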
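Primary human omental fibroblast/mesothelial 3D culture pre-formed 48 h. SKOV3ip1-GFP cells added with compounds (0.36-46 umol/L), incubated 2 h RT/16 h 37 C, fixed; GFP cells quantified at 488/509 nm.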
p53null 32C kill – p53 null cell cytotoxicity, permissive temperature; H1299-neo p53 null cells, ATP luminescence, 24 h, 32C; Potency, µM (titrated, usually from 46.1 µM), for inactives: at the top dose activity change, negative = cytotoxicity, most hits filed as cytotoxic; actives 0.62% (n = 55,000); AID 903;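 note: 0% = DMSO only and -100% = full killing by 100 µM tamoxifen; nearly all actives have a fitted effect of over 55% in size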
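AC50 values derive from Hill modelling of qHTS concentration-response data (up to 46 uM) in H1299-neo cells. Cells were treated 24 h at 32C following overnight attachment at 37C; viability was read as cellular ATP.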
S16 viability – toxic to S16 Pmp22-F2sN Schwann cells. S16 Pmp22-F2sN Schwann cells viability, CellTiter-Glo, 24 h. Potency, µM (series often up to 57.5 µM), without a hit: at the top dose activity change, negative = cytotoxicity, most hits filed as cytotoxic. actives 0.48% (n = 43,000). AID 1508642; note: nearly all actives have a fitted effect of over 65% in size
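Luminescence from CellTiter-Glo, read by CCD camera after a 15 min room-temperature incubation, served as the viability signal. Reporter Schwann cells (S16 Pmp22-F2sN) had been treated with pin-transferred compounds for 24 h at 37C.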
p53null 39C tox – kills p53 null cells at the nonpermissive temperature; Potency, µM (doses to about 46.1 µM), inactives show at the highest dose activity, negative = cell killing, most hits filed as cytotoxic; AID 904; H1299 p53-null (neo) cells, 39C, ATPlite viability, 24 h; actives 0.97% (n = 55,000);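 note: 0% = DMSO only and -100% = full killing by 100 µM tamoxifen; nearly all actives have a fitted effect of over 50% in size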
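Luminescent ATP signal reported cell survival after H1299 lines (neo, p53 null; or p53 A138V) received up to 46 uM compound and 24 hr incubation at 39C.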
pS6 MEF inh – reduces mTORC1 signaling in Tsc2 and p53 null MEF cells; Tsc2-/- p53-/- MEF, phospho-rpS6 immunofluorescence/PI, 24 h; Potency, µM (titrated, usually from 38.3 µM), for the others: top-dose activity change, negative = inhibition, actives largely listed as inhibitors; actives 0.78% (n = 44,000);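 note: plate controls were DMSO for no effect and rapamycin for full effect; nearly all actives have a fitted effect of over 50% in size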
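Readout is phospho-S6 Alexa 488 signal normalized to PI per well, reported as % active cells with thresholds set from rapamycin (7.5 nM) and DMSO controls. Cells: Tsc2-/-, p53-/- MEFs, 24 hrs compound at 37 C; PI cell number serves as viability.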
PMP22 txn – modulators of PMP22 gene transcription in S16 Schwann cells | actives 2% (n = 43,000) | Potency, µM (doses to about 57.5 µM), for inactives: at the top dose activity change, negative = inhibition, usual class: inhibitors | AID 1508649 | S16 Pmp22-F2sN Schwann cells (luciferase reporters placed in the Pmp22 gene), FLuc/NLuc coincidence luminescence, 24 h; active = clear falling dose curves in both reporters; inconclusive = both reporters move, but less clearly or upward; inactive = either reporter flat; the % is the NLuc reporter signal
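Transcriptional readout in edited S16(c9) cells: two luciferases reported from the Pmp22 locus, measured in turn after 24 h compound incubation.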
The depositor's hits bear a star; i = inactive; ? = inconclusive; / = not tested or not shown; [ ] = remark or other dose. This is a sample that favours compounds with a hit; in the whole collection about 3.1% have one here. Unless noted, calls come from the whole dose curve; as a rule, active = well fitted curve in the direction sought with a large enough effect; inconclusive = small, poorly fitted or top-dose-only effect, or another doubt; inactive = no such curve, though single readings can be large; an effect the other way counts as inactive or inconclusive. Unless noted, % is set by controls: 0 for no effect and ±100 for the full control effect; potency is the fitted concentration of half-maximal effect.

SMILES	SKOV3 invasion	p53null 32C kill	S16 viability	p53null 39C tox	pS6 MEF inh	PMP22 txn
CCN(CC)CCOc1ccc(Nc2ncc3cc(-c4c(Cl)cccc4Cl)c(=O)n(C)c3n2)cc1	-24.8%	/	/	/	/	/
COc1ccc(CC(=O)Nc2sc3c(c2C(=O)Nc2ccc(C)cc2)CCCCC3)cc1	i	8.8%	-19.5%	-25.7%	7.9%	?
CCSc1ncc(Cl)c(C(=O)Nc2ccc(S(=O)(=O)N(C)c3ccccc3)cc2)n1	i	0.2%	-22.9%	7.8%	-3.1%	?
CCCCC(=O)OC1=C(C(=O)c2ccccc2)N(CC)S(=O)(=O)c2ccccc21	10.0%	-5.8%	-0.3%	?	-11.5%	-14.5%
COc1cc2c(cc1OC)CN(CCc1ccc(NC(=O)c3cccc4c(=O)c5cccc(OC)c5[nH]c34)cc1)CC2	0.4%	/	/	/	/	/
COc1ccc(NC(=O)CCn2c(=O)c3cccn3c3cccnc32)cc1Cl	-1.7%	-3.5%	17.8%	-23.1%	-0.9%	-16.8%
N#Cc1c(C(F)(F)F)cc(-c2cccs2)nc1SCC(=O)Nc1cccc(Br)c1	-0.4%	-9.5%	1.4%	?	11.7µM*	-1.1%
Cc1c(Cl)ccc2sc(NC(=O)c3ccc(S(=O)(=O)N4CCCC4)cc3)nc12	-10.6%	0.4%	8.3%	-11.2%	0.6%	9.9%
CCOC(=O)N1CCc2c(sc3c2c(=O)n(-c2ccc(Cl)cc2)c(=O)n3CC(=O)Nc2ccccc2)C1	5.6%	0.2%	12.6µM*	5.4%	1.4%	?
COC(=O)c1cc(NC(=O)Cn2ncc3c([nH]c4ccccc43)c2=O)cc(C(=O)OC)c1	-0.5%	-6.0%	6.7%	-4.1%	1.8%	10.9%
Cc1cccc2c1-c1sc(C(=O)NCCCN3CCN(c4ccccc4F)CC3)cc1CO2	?	-12.5%	?	?	-24.6%	?
CCc1ccc(-n2c(SCc3ccccc3Cl)nc3[nH]ncc3c2=O)cc1	?	?	?	17.8µM*	-9.2%	?
CCOc1ccc(C(=O)Nc2ccc(-n3nncc3-c3ccc(OC)cc3)cc2)cc1	3.2%	3.4%	-13.6%	-7.4%	11.4%	15.8%
Cc1ccc(C)n1-c1ccccc1N	/	12.6µM*	/	?	/	/
CC(C)C[C@@H](N)[C@H](O)C(=O)N[C@H](C(=O)N[C@H](C(=O)N[C@@H](CC(=O)O)C(=O)O)C(C)C)C(C)C	-5.0%	/	/	/	/	/
O=C(Nc1nc2cccc(-c3ccc(CN4CCS(=O)(=O)CC4)cc3)n2n1)C1CC1	15.1%	/	/	/	/	/
CCc1ccc2nc(N3CCN(C(=O)C4CC4)CC3)sc2c1	-1.8%	-20.2%	-1.1%	19.6%	-13.2%	-9.5%
CC(=O)[C@]1(O)Cc2c(O)c3c(c(O)c2[C@@H](O[C@H]2C[C@H](N)[C@@H](O)[C@H](C)O2)C1)C(=O)c1ccccc1C3=O	4.7%	/	/	/	/	/
Cc1ccc(C)c(NC(=O)CSc2nnc3[nH]c(=O)cc(-c4ccccc4)n23)c1	2.3%	1.58µM*	-14.1%	?	0.4%	?
CC1CCN(S(=O)(=O)c2ccc3nc(Nc4cccc(C(F)(F)F)c4)ccc3c2)CC1	-18.4%	-17.2%	?	11.2µM*	?	?
O=c1[nH]c(=O)n([C@H]2C[C@@H](O)[C@@H](CO)O2)cc1I	3.2%	/	/	/	/	/
CCCCS(=O)(=O)c1oc(-c2ccc(F)cc2)nc1S(=O)(=O)c1ccc(C)cc1	-8.5%	15.8µM*	?	?	4.14µM*	8.43µM*
Fc1ccc(-n2ncc3c(N4CCCCCC4)ncnc32)cc1	i	?	2.1%	14.1µM*	5.7%	-2.8%
CN(C)c1ccc(CNC(=O)CCCn2ccc3cc(S(=O)(=O)N4CCCC4)ccc32)cc1	-6.1%	-2.6%	?	2.6%	-9.3%	?
CCn1c(C)cc(/C=C2/SC(=S)NC2=O)c1C	/	17.8µM*	/	/	/	/
SMILES	SKOV3 invasion	p53null 32C kill	S16 viability	p53null 39C tox	pS6 MEF inh	PMP22 txn
Cc1c2cnn(-c3ccccc3)c(=O)c2c(C)n1C(C)C(=O)NCc1cccc(Br)c1 (centres undefined)	-8.8%	18.7%	-15.5%	-15.9%	-8.6%	?
Cc1ccc(/C=C/c2nc3ccccc3n2S(=O)(=O)c2cccc(Cl)c2)cc1	i	3.16µM*	?	3.16µM*	-5.0%	-19.6%
Oc1ccccc1-c1nc(/C=C/c2ccccc2Cl)no1	-13.8%	10µM*	-2.0%	10µM*	-5.4%	?
Cc1ccc(N(C)S(=O)(=O)c2ccc(-c3cnc(C4CC4)o3)cc2)cc1	-29.5%	-13.6%	?	?	0.6%	14.1µM*
Cc1ccc2c(c1)C(=O)C(=O)N2Cc1ccc(OC(C)C)cc1	-6.6%	57.3%	?	15.1%	?	2.3µM*
COc1cc(Nc2ncc3c(n2)-c2ccc(Cl)cc2C(c2c(F)cccc2OC)=NC3)ccc1C(=O)O	-9.5%	/	/	/	/	/
CC1=C(C(=O)Nc2cc3cn[nH]c3cc2F)C(c2ccc(C(F)(F)F)cc2)CC(=O)N1 (centres undefined)	5.3%	/	/	/	/	/
CCOC(=O)C1CCN(S(=O)(=O)c2cc(Br)cc3c2N(C(=O)CC)CC3)CC1	i	-6.4%	1.6%	36.8%	-2.5%	4.8%
O=C(c1cc2ccc3cccnc3c2[nH]1)N1CCCCC1	2.1%	2µM*	-6.9%	0.794µM*	3.7%	-5.7%
Cc1ccc2oc(-c3ccc(NC(=O)CCC(=O)O)cc3)nc2c1	i	12.6µM*	5.4%	?	-14.1%	-2.9%
Cc1csc2nc(COC(=O)c3cccc(NC(=O)COc4ccccc4Cl)c3)cc(=O)n12	i	?	22.7%	6.31µM*	0.0%	-4.9%
CCc1c(C)sc2c1CCN(Cc1cccc(OC)c1)C2c1ccccc1 (centres undefined)	7.7%	33.1%	?	?	0.7%	9.46µM*
COc1cccc(C2CC(=O)Nc3cc4c(cc32)OCCO4)c1OC (centres undefined)	-9.9%	18.3%	-33.3%	1.5%	14.7µM*	0.2%
CC(O)C1C(=O)N2C(C(=O)O)=C(SC3CNC(C(=O)N(C)C)C3)C(C)C12 (centres undefined)	-4.4%	/	/	/	/	/
COc1ccc(OC)c(NC(=O)Nc2cccc(OCc3cc(=O)n4cc(C)ccc4n3)c2)c1	18.9%	10µM*	15.3%	?	2.0%	-7.3%
COC1=C(OC)C(=O)C(CC=C(C)CCC=C(C)CCC=C(C)CCC=C(C)CCC=C(C)CCC=C(C)CCC=C(C)CCC=C(C)CCC=C(C)CCC=C(C)C)=C(C)C1=O	4.5%	/	/	/	/	/
O=C(NCCCN1CCN(c2ccccc2)CC1)c1ccc2nc(Cc3ccccc3)oc2c1	-4.3%	-8.2%	?	-18.9%	0.0%	?
CO[C@H]1C[C@@H]2CC[C@@H](C)[C@@](O)(O2)C(=O)C(=O)N2CCCC[C@@H]2C(=O)O[C@H]([C@H](C)C[C@@H]2CC[C@H](OCCO)[C@H](OC)C2)CC(=O)[C@H](C)C=C(C)[C@@H](O)[C@@H](OC)C(=O)[C@H](C)C[C@H](C)C=CC=CC=C1C	10.9%	/	/	/	/	/
